According to article PMC7862700, “An all-to-all approach to the identification of sequence-specific readers for epigenetic DNA modifications on cytosine”:

Columns and labels:
Experiment in all cases: DAPPL (digital affinity profiling via proximity ligation, sequencing); 10 mM Tris-HCl pH 7.5, 50 mM NaCl, 1 mM DTT, 4% glycerol, room temperature, 30 min; GST-TFs on glutathione beads, 16-mer random dsDNA library, 0.1% formaldehyde crosslink after washing; high values mean tight binding
FEV = molecular target: T1, FEV (Homo sapiens, UniProt Q99581 1-238); settings: protein: recombinant; tags: N-terminal GST; dsDNA, one strand shown
T1 sequence: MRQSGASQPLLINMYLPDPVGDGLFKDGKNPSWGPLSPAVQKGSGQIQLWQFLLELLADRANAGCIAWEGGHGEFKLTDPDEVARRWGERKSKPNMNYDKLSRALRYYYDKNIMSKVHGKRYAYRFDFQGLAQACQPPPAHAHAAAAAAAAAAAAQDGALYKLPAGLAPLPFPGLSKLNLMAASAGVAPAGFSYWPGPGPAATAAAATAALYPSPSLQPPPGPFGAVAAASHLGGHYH
Outline: (§1)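 In yeast, human transcription factors were expressed with a GST fusion, then pulled down on glutathione beads and given DNA barcodes. Pooled with a tag-only sample, they were exposed to 200 nmole of a 16-mer random double-stranded DNA library (Tris/NaCl/DTT/glycerol buffer, room temperature, 30 min), washed, crosslinked with 0.1% formaldehyde, proximity-ligated using BsaI/T4 ligase for 1 h at 37 °C, PCR-amplified and read on an Illumina NextSeq500. Each hexamer's frequency of reads for a factor, divided by the matching frequency for the tag-only sample, gives the binding signal.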

ETV5 = ETV5 (Homo sapiens, UniProt P41161 1-510); settings: protein: recombinant; tags: N-terminal GST; dsDNA, one strand shown
ETV5, sequence (P41161 whole entry): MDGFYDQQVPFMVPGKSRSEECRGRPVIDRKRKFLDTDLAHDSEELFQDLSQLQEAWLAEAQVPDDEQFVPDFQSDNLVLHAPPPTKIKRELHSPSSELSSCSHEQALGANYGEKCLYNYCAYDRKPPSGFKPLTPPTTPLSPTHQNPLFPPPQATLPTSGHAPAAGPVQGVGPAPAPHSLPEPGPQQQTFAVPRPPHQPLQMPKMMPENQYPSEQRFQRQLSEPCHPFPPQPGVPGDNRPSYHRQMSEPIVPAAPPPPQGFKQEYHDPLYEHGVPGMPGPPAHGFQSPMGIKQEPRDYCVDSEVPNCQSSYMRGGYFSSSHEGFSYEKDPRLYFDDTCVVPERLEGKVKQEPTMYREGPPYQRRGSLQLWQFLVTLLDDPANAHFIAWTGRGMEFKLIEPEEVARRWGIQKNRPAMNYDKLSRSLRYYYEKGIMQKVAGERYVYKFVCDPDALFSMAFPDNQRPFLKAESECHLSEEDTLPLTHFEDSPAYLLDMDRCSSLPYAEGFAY
Outline: as §1

HSF1 = HSF1 (Homo sapiens, UniProt Q00613 1-529); settings: protein: recombinant; tags: N-terminal GST; chain copies: 3; dsDNA, one strand shown
HSF1, sequence (Q00613 whole entry): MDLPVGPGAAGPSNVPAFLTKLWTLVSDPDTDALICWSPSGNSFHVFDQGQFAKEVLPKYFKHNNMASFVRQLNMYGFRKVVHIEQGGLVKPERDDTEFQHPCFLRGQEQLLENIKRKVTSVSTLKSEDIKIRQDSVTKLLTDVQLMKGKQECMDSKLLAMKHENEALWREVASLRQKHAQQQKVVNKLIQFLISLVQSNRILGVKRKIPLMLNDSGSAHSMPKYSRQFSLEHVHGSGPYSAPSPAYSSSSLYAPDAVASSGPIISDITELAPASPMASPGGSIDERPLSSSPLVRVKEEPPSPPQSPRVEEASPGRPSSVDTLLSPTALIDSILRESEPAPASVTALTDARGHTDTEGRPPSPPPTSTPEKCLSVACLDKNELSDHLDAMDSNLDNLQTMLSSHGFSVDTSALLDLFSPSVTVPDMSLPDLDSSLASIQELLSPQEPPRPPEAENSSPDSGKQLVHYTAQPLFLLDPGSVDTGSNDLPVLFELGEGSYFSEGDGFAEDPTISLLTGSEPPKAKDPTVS
Outline: as §1

SPIC = molecular target: T2, SPIC (Homo sapiens, UniProt Q8N5J4 1-248); settings: protein: recombinant; tags: N-terminal GST; dsDNA, one strand shown
T2 sequence: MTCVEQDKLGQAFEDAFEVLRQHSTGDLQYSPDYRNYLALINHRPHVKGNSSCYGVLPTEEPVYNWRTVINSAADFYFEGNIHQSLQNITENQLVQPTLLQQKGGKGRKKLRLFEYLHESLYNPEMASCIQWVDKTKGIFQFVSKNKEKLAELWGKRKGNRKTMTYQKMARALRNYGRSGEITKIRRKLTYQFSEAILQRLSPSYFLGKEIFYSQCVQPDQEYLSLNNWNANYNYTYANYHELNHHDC
Outline: as §1

ELF4 = ELF4 (Homo sapiens, UniProt Q99607 1-663); settings: protein: recombinant; tags: N-terminal GST; dsDNA, one strand shown
ELF4, sequence (Q99607 whole entry): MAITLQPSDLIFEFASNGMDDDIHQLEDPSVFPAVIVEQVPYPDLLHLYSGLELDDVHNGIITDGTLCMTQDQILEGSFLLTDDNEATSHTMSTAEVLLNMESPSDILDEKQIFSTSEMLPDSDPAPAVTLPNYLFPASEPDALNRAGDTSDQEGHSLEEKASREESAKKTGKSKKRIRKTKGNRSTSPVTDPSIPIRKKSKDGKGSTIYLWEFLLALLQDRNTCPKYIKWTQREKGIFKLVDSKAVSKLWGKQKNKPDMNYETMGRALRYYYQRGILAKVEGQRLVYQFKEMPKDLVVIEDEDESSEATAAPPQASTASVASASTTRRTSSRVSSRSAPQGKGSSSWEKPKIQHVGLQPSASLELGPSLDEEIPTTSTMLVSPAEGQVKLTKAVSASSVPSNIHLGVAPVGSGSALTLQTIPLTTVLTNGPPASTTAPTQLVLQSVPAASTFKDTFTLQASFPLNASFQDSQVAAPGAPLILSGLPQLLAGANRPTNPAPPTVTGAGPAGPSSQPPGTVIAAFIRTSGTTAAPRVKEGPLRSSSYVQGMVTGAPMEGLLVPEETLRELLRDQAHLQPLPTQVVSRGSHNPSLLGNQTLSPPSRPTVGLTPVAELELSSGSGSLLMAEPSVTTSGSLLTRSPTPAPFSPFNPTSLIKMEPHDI
Outline: as §1

ELK4 = molecular target: T3, ELK4 (Homo sapiens, UniProt P28324-2 1-405); settings: protein: recombinant; tags: N-terminal GST; dsDNA, one strand shown
T3 sequence: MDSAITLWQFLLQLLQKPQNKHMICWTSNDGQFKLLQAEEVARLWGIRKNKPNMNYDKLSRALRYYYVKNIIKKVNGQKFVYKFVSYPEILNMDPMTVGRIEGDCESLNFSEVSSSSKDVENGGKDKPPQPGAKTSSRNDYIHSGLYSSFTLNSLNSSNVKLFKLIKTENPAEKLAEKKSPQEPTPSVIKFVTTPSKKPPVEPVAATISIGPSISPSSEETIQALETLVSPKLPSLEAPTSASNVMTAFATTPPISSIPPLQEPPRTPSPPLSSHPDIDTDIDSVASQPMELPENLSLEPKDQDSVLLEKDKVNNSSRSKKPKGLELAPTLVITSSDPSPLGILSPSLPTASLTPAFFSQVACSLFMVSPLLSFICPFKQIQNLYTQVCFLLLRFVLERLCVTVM
Outline: as §1

ETV2 = molecular target: T4, ETV2 (Homo sapiens, UniProt O00321 1-342); settings: protein: recombinant; tags: N-terminal GST; dsDNA, one strand shown
T4 sequence: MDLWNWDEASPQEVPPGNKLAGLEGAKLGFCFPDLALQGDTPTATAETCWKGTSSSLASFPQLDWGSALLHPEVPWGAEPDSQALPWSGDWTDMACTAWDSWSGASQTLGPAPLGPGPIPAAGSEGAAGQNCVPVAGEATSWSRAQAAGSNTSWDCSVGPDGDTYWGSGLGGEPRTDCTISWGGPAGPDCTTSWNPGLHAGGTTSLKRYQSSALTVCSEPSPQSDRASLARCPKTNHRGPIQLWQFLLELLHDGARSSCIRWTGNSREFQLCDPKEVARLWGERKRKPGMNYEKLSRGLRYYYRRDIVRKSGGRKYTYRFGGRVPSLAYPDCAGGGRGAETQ
Outline: as §1

ELF3 = molecular target: T5, ELF3 (Homo sapiens, UniProt P78545 1-371); settings: protein: recombinant; tags: N-terminal GST; dsDNA, one strand shown
T5 sequence: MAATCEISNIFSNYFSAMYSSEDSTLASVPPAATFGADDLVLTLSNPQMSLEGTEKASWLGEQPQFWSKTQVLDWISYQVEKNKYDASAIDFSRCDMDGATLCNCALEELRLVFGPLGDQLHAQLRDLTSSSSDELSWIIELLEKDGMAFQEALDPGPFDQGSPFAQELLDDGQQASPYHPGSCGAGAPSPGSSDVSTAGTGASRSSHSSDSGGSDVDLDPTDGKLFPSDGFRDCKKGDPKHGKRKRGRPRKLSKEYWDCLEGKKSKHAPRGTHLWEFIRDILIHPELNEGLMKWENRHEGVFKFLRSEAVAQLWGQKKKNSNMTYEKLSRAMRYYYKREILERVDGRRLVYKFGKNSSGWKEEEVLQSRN
Outline: as §1

CRX = CRX (Homo sapiens, UniProt O43186 1-299); settings: protein: recombinant; tags: N-terminal GST; dsDNA, one strand shown
CRX, sequence (O43186 whole entry): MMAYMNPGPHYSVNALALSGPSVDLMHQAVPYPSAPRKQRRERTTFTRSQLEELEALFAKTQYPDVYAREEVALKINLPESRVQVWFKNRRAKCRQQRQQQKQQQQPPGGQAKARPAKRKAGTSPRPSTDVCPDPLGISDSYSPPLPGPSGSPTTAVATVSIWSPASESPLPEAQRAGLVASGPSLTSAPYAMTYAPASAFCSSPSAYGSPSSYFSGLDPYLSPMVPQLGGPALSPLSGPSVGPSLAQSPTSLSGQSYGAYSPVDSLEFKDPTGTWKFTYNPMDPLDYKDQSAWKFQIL
Outline: as §1

ETV1 = ETV1 (Homo sapiens, UniProt P50549 1-477); settings: protein: recombinant; tags: N-terminal GST; dsDNA, one strand shown
ETV1, sequence (P50549 whole entry): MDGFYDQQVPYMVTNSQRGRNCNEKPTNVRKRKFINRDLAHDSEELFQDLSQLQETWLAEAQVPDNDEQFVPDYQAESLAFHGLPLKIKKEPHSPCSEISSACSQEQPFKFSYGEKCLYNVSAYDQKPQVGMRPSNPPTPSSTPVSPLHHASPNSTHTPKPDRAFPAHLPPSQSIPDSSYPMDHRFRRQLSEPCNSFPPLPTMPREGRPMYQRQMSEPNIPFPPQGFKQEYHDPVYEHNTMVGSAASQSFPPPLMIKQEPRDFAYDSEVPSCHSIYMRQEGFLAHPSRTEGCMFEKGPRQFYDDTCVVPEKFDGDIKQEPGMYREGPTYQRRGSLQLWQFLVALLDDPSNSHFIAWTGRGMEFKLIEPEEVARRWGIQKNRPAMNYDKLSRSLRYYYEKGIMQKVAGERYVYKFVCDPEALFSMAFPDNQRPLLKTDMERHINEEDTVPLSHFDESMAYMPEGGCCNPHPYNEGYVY
Outline: as §1

ERF = molecular target: T6, ERF (Homo sapiens, UniProt P50548 1-548); settings: protein: recombinant; tags: N-terminal GST; dsDNA, one strand shown
T6 sequence: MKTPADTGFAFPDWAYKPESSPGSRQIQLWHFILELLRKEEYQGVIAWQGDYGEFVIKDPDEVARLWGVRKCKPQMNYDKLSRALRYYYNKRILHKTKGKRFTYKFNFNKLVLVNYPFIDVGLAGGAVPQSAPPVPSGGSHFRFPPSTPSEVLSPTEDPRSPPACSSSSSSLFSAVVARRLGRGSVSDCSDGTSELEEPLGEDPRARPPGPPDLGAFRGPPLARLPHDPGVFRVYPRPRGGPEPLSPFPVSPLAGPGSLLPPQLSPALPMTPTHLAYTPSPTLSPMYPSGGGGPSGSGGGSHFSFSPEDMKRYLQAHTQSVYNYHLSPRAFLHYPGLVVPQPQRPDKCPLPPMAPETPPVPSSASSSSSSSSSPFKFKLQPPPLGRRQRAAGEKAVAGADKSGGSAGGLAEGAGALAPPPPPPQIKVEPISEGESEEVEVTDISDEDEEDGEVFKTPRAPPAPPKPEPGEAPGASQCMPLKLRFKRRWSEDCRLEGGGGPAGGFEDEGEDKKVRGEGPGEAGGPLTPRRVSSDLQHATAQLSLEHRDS
Outline: as §1

ETV3L = molecular target: T7, ETV3L (Homo sapiens, UniProt Q6ZN32 1-361); settings: protein: recombinant; tags: N-terminal GST; dsDNA, one strand shown
T7 sequence: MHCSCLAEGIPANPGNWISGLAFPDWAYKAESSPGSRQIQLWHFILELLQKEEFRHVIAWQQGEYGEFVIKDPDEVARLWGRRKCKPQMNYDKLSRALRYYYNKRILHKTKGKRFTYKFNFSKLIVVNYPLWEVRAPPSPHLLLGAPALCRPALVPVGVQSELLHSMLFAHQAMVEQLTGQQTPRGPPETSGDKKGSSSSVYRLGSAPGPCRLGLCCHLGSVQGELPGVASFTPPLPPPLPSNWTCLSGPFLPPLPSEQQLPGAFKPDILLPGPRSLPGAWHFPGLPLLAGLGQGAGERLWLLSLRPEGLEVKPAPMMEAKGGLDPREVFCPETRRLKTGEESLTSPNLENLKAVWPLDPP
Outline: as §1

ETS2 = molecular target: T8, ETS2 (Homo sapiens, UniProt P15036 1-469); settings: protein: recombinant; tags: N-terminal GST; dsDNA, one strand shown
T8 sequence: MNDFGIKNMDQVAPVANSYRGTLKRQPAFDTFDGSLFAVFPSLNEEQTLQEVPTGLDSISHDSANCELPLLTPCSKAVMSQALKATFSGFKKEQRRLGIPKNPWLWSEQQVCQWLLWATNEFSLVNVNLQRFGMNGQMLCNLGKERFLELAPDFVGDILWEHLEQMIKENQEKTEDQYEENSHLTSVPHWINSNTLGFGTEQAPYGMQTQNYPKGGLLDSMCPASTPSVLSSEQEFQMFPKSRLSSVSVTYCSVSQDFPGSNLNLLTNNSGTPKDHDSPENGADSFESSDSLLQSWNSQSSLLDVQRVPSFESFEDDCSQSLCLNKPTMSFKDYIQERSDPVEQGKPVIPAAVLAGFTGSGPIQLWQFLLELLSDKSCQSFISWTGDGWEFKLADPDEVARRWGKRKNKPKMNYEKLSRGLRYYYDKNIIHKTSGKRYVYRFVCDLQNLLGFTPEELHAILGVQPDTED
Outline: as §1

SPDEF = molecular target: T9, SPDEF (Homo sapiens, UniProt O95238 1-335); settings: protein: recombinant; tags: N-terminal GST; dsDNA, one strand shown
T9 sequence: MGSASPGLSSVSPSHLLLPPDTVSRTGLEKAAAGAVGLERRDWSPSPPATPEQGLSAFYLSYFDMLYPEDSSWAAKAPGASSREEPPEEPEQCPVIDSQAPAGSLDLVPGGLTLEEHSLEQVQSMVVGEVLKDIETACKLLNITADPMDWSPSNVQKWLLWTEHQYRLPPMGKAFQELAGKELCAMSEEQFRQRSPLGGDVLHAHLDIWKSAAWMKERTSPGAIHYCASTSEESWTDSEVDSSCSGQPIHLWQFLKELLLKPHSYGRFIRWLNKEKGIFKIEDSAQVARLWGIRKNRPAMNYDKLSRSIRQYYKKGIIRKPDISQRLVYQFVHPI
Outline: as §1

ETV7 = molecular target: T10, ETV7 (Homo sapiens, UniProt Q9Y603 1-341); settings: protein: recombinant; tags: N-terminal GST; dsDNA, one strand shown
T10 sequence: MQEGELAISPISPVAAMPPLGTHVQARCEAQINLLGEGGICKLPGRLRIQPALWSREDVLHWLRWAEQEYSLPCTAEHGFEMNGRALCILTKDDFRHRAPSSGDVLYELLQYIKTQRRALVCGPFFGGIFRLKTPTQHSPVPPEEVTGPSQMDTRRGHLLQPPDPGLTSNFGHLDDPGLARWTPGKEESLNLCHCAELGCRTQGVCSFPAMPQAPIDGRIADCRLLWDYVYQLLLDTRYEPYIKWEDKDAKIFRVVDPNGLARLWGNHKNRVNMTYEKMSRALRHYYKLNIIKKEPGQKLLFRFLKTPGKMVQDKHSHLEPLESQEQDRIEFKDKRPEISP
Outline: as §1

ELF5 = molecular target: T11, ELF5 (Homo sapiens, UniProt Q9UKW6-2 1-255); settings: protein: recombinant; tags: N-terminal GST; dsDNA, one strand shown
T11 sequence: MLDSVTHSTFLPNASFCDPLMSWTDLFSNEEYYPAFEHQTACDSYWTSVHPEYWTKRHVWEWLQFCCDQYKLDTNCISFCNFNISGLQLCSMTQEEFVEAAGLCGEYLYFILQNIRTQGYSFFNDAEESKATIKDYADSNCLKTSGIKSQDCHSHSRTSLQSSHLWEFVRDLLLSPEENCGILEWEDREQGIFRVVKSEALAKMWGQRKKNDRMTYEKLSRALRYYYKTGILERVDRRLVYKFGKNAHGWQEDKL
Outline: as §1

ETV3 = molecular target: T12, ETV3 (Homo sapiens, UniProt P41162-2 1-143); settings: protein: recombinant; tags: N-terminal GST; dsDNA, one strand shown
T12 sequence: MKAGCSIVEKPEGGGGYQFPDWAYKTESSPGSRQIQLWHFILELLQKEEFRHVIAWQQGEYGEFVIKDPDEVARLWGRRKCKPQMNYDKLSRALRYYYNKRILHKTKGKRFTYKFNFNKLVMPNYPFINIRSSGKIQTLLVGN
Outline: as §1

ETV6 = ETV6 (Homo sapiens, UniProt P41212 1-452); settings: protein: recombinant; tags: N-terminal GST; dsDNA, one strand shown
ETV6, sequence (P41212 whole entry): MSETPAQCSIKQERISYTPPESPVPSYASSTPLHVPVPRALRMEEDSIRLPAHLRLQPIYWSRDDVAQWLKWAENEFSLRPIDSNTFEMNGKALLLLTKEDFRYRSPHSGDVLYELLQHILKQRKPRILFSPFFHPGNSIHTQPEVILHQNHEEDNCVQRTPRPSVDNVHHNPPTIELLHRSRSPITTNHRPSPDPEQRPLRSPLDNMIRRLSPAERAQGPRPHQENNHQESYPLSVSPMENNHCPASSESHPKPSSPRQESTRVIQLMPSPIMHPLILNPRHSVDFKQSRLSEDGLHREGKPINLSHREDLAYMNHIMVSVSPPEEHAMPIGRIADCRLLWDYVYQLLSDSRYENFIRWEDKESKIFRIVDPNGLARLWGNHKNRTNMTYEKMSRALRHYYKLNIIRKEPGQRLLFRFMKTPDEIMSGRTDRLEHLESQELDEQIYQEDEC
Outline: as §1

## ATGACG
FEV
  binding signal: 1.32 fold enrichment (6-mer frequency, TF over GST control)
ETV5
  binding signal: 1.4 fold enrichment (6-mer frequency, TF over GST control)
HSF1
  binding signal: 1.13 fold enrichment (6-mer frequency, TF over GST control)
SPIC
  binding signal: 1.18 fold enrichment (6-mer frequency, TF over GST control)
ELF4
  binding signal: 1.39 fold enrichment (6-mer frequency, TF over GST control)
ELK4
  binding signal: 1.47 fold enrichment (6-mer frequency, TF over GST control)
ETV2
  binding signal: 1.25 fold enrichment (6-mer frequency, TF over GST control)
ELF3
  binding signal: 1.3 fold enrichment (6-mer frequency, TF over GST control)
CRX
  binding signal: 1.11 fold enrichment (6-mer frequency, TF over GST control)
ETV1
  binding signal: 1.3 fold enrichment (6-mer frequency, TF over GST control)
ERF
  binding signal: 1.39 fold enrichment (6-mer frequency, TF over GST control)
ETV3L
  binding signal: 1.34 fold enrichment (6-mer frequency, TF over GST control)
ETS2
  binding signal: 1.26 fold enrichment (6-mer frequency, TF over GST control)
SPDEF
  binding signal: 1.45 fold enrichment (6-mer frequency, TF over GST control)
ETV7
  binding signal: 1.16 fold enrichment (6-mer frequency, TF over GST control)
ELF5
  binding signal: 1.44 fold enrichment (6-mer frequency, TF over GST control)
ETV3
  binding signal: 1.2 fold enrichment (6-mer frequency, TF over GST control)
ETV6
  binding signal: 1.28 fold enrichment (6-mer frequency, TF over GST control)
